# From PubChem
# IDE inh: inhibits human insulin-degrading enzyme in HEK cells; inhibition, % at 5.59 µM; P14735; hit rate 0.41% among 320,000; FAbetaB cleavage, fluorescence polarization;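 active = percent inhibition above the average of all tested compounds plus 3 SD, set per screening campaign, cut at about 16% in these data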;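 note: IDE supplied by intact live HEK cells; FP after avidin binding of uncleaved biotin substrate so inhibition keeps polarization high; 0% = DMSO wells and 100% = 60 µM reference IDE inhibitor Ii1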
# TLR4-MyD88 BLA: inhibitors of human TLR4-MyD88 binding; HeLa CL3-4 TLR4/MyD88 BLA complementation, FRET ratio; inhibition, % at 8.4 µM; hit rate 0.18% among 200,000; AID 861; in the data active = inhibition above about 25%;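 note: 0% = vehicle and 100% = reference inhibitor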
# NOD2-RIPK2 inh: NOD2-RIPK2 protein interaction inhibition. AID 624267. inhibition, % at 4.98 µM. O43353. CHO BLA complementation NOD2-RIPK2, CCF4 ratio. hit rate 0.38% among 360,000; in the data active = inhibition above about 21%;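 note: 0% = vehicle only and 100% = reference blocker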
# Target sequence (O43353 whole entry, looked up): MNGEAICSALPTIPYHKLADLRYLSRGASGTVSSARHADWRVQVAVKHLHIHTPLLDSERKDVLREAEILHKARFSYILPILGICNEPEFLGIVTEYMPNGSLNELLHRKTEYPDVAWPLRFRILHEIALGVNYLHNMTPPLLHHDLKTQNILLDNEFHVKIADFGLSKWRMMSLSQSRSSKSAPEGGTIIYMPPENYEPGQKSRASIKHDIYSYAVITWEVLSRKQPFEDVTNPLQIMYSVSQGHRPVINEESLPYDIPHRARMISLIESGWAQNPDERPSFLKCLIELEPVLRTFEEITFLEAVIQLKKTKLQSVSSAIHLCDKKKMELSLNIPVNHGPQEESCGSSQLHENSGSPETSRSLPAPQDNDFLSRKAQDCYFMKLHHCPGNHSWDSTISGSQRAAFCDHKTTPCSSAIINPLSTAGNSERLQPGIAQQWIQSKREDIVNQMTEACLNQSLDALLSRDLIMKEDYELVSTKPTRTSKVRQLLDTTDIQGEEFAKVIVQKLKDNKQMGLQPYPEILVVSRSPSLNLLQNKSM
# IDE act: boosts human insulin-degrading enzyme activity in HEK cells. P14735. FAbeta-B cleavage, fluorescence polarization; 0% vehicle, 100% cell-free pure enzyme wells. activation, % at 5.96 µM. hit rate 0.073% among 340,000;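 active = activation above the mean of all tested compounds plus 3 SD, set per screening campaign, cut at about 17% in these data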
# TLR9-MyD88 inh: blocks human TLR9 binding to MyD88; hit rate 0.21% among 340,000; inhibition, % at 4.98 µM; CHO BLA complementation TLR9-MyD88, CCF4 FRET ratio; Q9NR96+Q99836; AID 504734;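 active = inhibition above the mean over all tested compounds plus 3 SD, cut at about 21% in these data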;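 note: 0% = DMSO only wells and 100% = clavulanate BLA inhibitor control wells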
# NOD2-RIPK2 conf: confirmation of human NOD2-RIPK2 interaction inhibitors. shares compounds with NOD2-RIPK2 inh. CHO cells, NOD2-RIPK2 BLA complementation, CCF4 FRET. inhibition, % at 4.98 µM. hit rate 70% among 1,200. AID 624370;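 active = mean inhibition across replicates above a set limit taken from the earlier primary screen, cut at about 21% in these data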;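 note: 0% = DMSO-only wells and the high end = clavulanate BLA-blocked wells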
# BLA counter: NOD2-RIPK2 counterscreen BLA reporter activity; shares compounds with NOD2-RIPK2 inh; hit rate 57% among 1,200; inhibition, % at 4.98 µM; CHO BLA reporter, CCF4 FRET ratio; AID 624371;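 active = mean inhibition above the low-control mean inhibition plus three low-control SD, cut at about 11% in these data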;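 note: 0% = DMSO only wells and 100% = clavulanate high control wells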
# Starred values were filed as active, the others as inactive; · = no result shown. Sampled rows, rich in hits. Any-hit rate of the full collection: about 0.86%.
SMILES,IDE inh,TLR4-MyD88 BLA,NOD2-RIPK2 inh,IDE act,TLR9-MyD88 inh,NOD2-RIPK2 conf,BLA counter
C=CCn1c(O)c(N=NC(=O)OCC)c2ccccc21,0,2,-14,-1,-4,·,·
O=S(=O)(/N=S1\CC=CCN1S(=O)(=O)c1ccccc1)c1ccccc1 (stereo not drawn),·,·,25*,-6,11,-10,-17
Cc1cc([N+](=O)[O-])ccc1-c1ccc(/C=N/NC(=O)c2ccc(Br)o2)o1,4,·,40*,1,1,32*,48*
CCCCCNC(=O)C(C1CC1)n1c(=O)c(-c2cc3ccccc3[nH]2)nc2ccccc21 (stereo not drawn),·,·,45*,·,·,37*,64*
COCCNC(=O)/C(C#N)=C\c1ccc(CNS(=O)(=O)c2ccccc2)o1,-2,-2,1,5,-4,·,·
CCCC(=O)N(C1CC(C)C(C#N)(C#N)C1(C#N)C#N)N(C)C (stereo not drawn),3,·,57*,-2,0,92*,14*
CCc1ccc(NC(=O)CCn2c(=O)c3cccn3c3ccccc32)cc1,-8,·,2,-3,-7,·,·
C=CCN1C=C/C(=C\C=C(C#N)C#N)c2ccccc21,15,-13,-7,-19,-6,·,·
O=C(NCc1cccnc1)/C(=C\c1ccc(-c2ccc(Cl)c(Cl)c2)o1)S(=O)(=O)c1ccccc1,-1,15,41*,-2,9,42*,-1
O=C(NCCCCc1ccccc1)c1ccccc1,0,-13,5,-2,8,·,·
O=C(NCC(F)(F)F)C1C(=O)Nc2ccccc2C(=O)N1Cc1ccccc1 (stereo not drawn),·,·,-4,·,·,·,·
O=[N+]([O-])c1cc(S(=O)(=O)Oc2ccccc2)ccc1Cl,·,·,58*,-2,16,16,1
CCc1ccc(-c2ccc(SCC(=O)NCC3CCCO3)nn2)cc1 (stereo not drawn),-4,5,-3,4,9,·,·
O=C(OCc1cnc(Cl)s1)c1ccccc1Cl,-3,-15,5,3,-2,·,·
O=C(CN1C(=O)NC(Cc2c[nH]c3ccccc23)C1=O)NC1CC1 (stereo not drawn),-10,·,-12,1,-9,·,·
O=C(NCc1ccccc1)C(c1ccc(C(F)(F)F)cc1)n1c(=O)c(-c2cc3ccccc3[nH]2)nc2ccccc21 (stereo not drawn),·,·,49*,·,·,47*,69*
O=C1C(=O)c2cccnc2-c2ncccc21,·,·,41*,·,·,3,4
COc1ccc(C2NC(=O)c3ccccc3O2)cc1OC (stereo not drawn),-6,-19,-13,1,-17,·,·
COc1cc(OC)c(/C=C2\C(=O)Nc3ccccc32)c(OC)c1,0,·,·,·,·,·,·
Cc1ccc(CNS(=O)(=O)c2c(C(=O)N3CCCCCC3)c(C)n(C)c2C)cc1,-1,·,54*,6,3,-1,0
CCOC(=O)c1cc([N+](=O)[O-])cc([N+](=O)[O-])c1Sc1ncnc2nc[nH]c12,·,·,39*,4,5,67*,-15
Cc1ccc(NC(=O)C2=C(O)c3ccccc3N(C)S2(=O)=O)cc1,-4,14,-16,7,13,·,·
CC(C)(C)NC(=S)N/N=C\c1ccc(-c2ccc([N+](=O)[O-])cc2)o1,2,·,43*,·,·,81*,83*
CCOC(=O)[C@]12Cc3c(cc(OC)c(OC)c3OC)[C@H]1N(C1CCCCC1)C(=O)c1cc(OC)ccc12,·,·,30*,·,·,28*,-4
COCCN(C(=O)COC(=O)CCC1CCCCC1)c1c(N)n(Cc2ccccc2)c(=O)[nH]c1=O,·,·,28*,·,4,2,-2
SMILES,IDE inh,TLR4-MyD88 BLA,NOD2-RIPK2 inh,IDE act,TLR9-MyD88 inh,NOD2-RIPK2 conf,BLA counter
COc1ccc(CC(=O)N/N=C(\C)c2cccnc2)cc1OC,·,·,-3,3,1,·,·
C=C(CN(C)C)C(=O)c1ccc(C)cc1C,·,·,33*,-3,11,94*,30*
CCOc1ccc(-c2cc(N)n(S(=O)(=O)c3cccc4nsnc34)n2)cc1,-1,·,22*,-5,-1,-5,-5
Cc1ccc(CN(CCO)CCO)cc1,-4,-7,5,3,-1,·,·
O=C(Nc1cccc([N+](=O)[O-])c1)c1ccc(-c2ccccc2)cc1,4,16,34*,-3,4,6,3
O=S(=O)(Oc1ccccc1)c1ccc(Cl)c(Cl)c1,·,·,-4,3,1,·,·
CCCCCNC(=O)C(c1ccc(-c2ccccc2)cc1)n1c(=O)c(-c2cc3ccccc3[nH]2)nc2ccccc21 (stereo not drawn),·,·,25*,·,·,37*,64*
